Compound activity deposited in PubChem BioAssay by National Center for Advancing Translational Sciences (NCATS).
Sampled rows, rich in hits. Any-hit rate of the full collection: about 2.8%.
KDM5B inhibitor – KDM5B demethylase inhibition; KDM5B demethylase, FDH-coupled NADH fluorescence (FDH is formaldehyde dehydrogenase); Potency, µM (top dose mostly 57.7 µM), usual class: inhibitors; hit rate 2.6% among 220,000; AID 1347165; active = well fitted inhibition curve with a large enough effect; inconclusive = small, poorly fitted or top-dose-only effect; inactive = no such curve, though single readings can be large or run the other way; also: potency is read from the fitted curve at half-maximal effect; 0% is about no effect; nearly all actives have a fitted effect of over 70% in size
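Inhibition is measured as reduced NADH fluorescence generation from FDH coupling to formaldehyde release. Truncated KDM5BΔAP at 200 nM final acts on H3K4me3 peptide (12.5 µM in substrate mix) in pH 7.5 HEPES buffer with Tween-20, 30 min, room temperature.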
IP6K1 inh – inhibitors of human IP6K1; Q92551; IP6K1 kinase, ADP-Glo luminescence, 2 h; stronger effect = lower value; activity change, % (series mostly up to about 58 µM); hit rate 0.81% among 140,000; in the data active = activity change below about -25%; also: % is scaled to controls: 0 for no effect and ±100 for the full control effect
Target sequence (Q92551 whole entry, looked up): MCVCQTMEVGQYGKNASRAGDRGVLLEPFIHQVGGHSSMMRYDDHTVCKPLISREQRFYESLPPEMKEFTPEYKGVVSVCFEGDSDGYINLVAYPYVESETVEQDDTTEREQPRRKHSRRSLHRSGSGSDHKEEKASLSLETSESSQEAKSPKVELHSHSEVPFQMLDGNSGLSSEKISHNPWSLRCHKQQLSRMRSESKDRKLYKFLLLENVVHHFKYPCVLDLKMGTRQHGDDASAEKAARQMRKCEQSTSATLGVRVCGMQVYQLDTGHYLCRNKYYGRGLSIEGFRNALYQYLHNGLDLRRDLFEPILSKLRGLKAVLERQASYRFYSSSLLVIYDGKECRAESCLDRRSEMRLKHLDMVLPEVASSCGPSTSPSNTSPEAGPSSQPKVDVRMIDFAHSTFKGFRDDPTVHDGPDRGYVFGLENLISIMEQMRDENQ
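ADP-Glo luminescence measures ADP made by human IP6K1 during a 2 h RT reaction with ATP/IP6 (mix at 1.3 mM/130 uM); top library doses 57.5 and 19.1 uM final.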
* = called active by the depositor; i = inactive; ? = inconclusive; . = not tested or not shown.

SMILES	KDM5B inhibitor	IP6K1 inh
CN1CC(C(=O)NCc2ccc(C(F)(F)F)cc2)NC1=O (stereo unspecified)	.	18
O=C(Nc1cccc(C(F)(F)F)c1)c1nc2c(o1)CCN(Cc1ccccc1)CC2	22µM*	5
CC(C)CNC(=O)Cn1c(=O)c2c(ncn2C)n(C)c1=O	i	.
NC(=O)NCCC(=O)N1CCc2onc(-c3cccc4ccccc34)c2C1	25µM*	-6
CC(C)CNC(=O)C1CCN(C(=O)c2ccc(-c3cccs3)cc2)CC1	.	-12
COc1ccc2ccccc2c1/C=C(/C#N)c1nc2ccccc2[nH]1	i	.
Cc1cccc(OC(=O)c2snnc2C)c1C	i	-18
Cc1cn2nc(C(=O)N3CCC(NC(=O)C(C)c4ccccc4)CC3)cc2c(=O)[nH]1 (stereo unspecified)	?	4
Cn1nnnc1C1CCCN(C(=O)C2CCCC2)C1 (stereo unspecified)	28µM*	-11
Fc1ccc(/C=N/N=C/c2ccc(F)cc2)cc1	i	.
COc1ccc2nc3n(c2c1)[C@@H](CNCc1ccccc1)COC3	i	-6
O=C(CCc1ccccc1)N1CCNc2cnc(Nc3cccc(C(F)(F)F)c3)nc2C1	25µM*	-6
Cc1nc2ccccc2nc1SC(C)C(=O)N(C)C (stereo unspecified)	i	.
Cc1cc(C)c(C(=O)N[C@H](C2CCNCC2)C2CC(O)C2)c(C)c1 (stereo partly specified)	i	27
COCC(=O)N[C@H]1C[C@H]2C(=O)Nc3ccc(/C=C/c4ccccc4)cc3C(=O)N2C1	i	-12
Cc1nn(-c2ccccc2)c2c1C(C)N(C1CCN(C(=O)c3cccc(C(F)(F)F)c3)C1)C2=O (stereo unspecified)	.	0
CSc1ccccc1C(=O)Nc1c(C)cccc1C(C)C	i	.
Cc1noc(C)c1CC(=O)N1CCC[C@H](n2c(=O)n(C)c3cccnc32)C1	i	2
OCC1CN(c2ncccn2)CC12CCN(Cc1cccc3[nH]ccc13)CC2 (stereo unspecified)	32µM*	1
O=C(NC1CCN(c2cc(-c3cccs3)[nH]n2)C1)c1ccc(F)c(F)c1 (stereo unspecified)	13µM*	-4
Cn1c(=O)c2c(ncn2CC(=O)Nc2nc(-c3ccc(C4CCCCC4)cc3)cs2)n(C)c1=O	i	.
CCOc1nccnc1NC1CCN(C(=O)c2ccc(C)s2)CC1	28µM*	-8
Cc1cc(C)c(CNC(=O)c2nc(-c3cccc(O)c3)cc3c2ccn3C)c(=O)[nH]1	35µM*	14
COCCNC(=O)C1(C)CCc2cnc(NCc3ccccc3)nc21 (stereo unspecified)	35µM*	-6
CCc1noc(-c2ccn3c(CNC(=O)Cc4ccc(C)cc4)nnc3c2)n1	28µM*	0
SMILES	KDM5B inhibitor	IP6K1 inh
COC(=O)CO[C@@H]1CO[C@H]2[C@@H]1OC[C@@H]2NC(=S)Nc1cc(C)cc(C)c1	28µM*	24
Cc1ccc(C(O)Cn2ccn3nc(-c4ccc(F)cc4)cc3c2=O)cc1C (stereo unspecified)	i	-1
COc1ccc(CC(=O)NC2CCN(C(=O)c3ccc(-c4cccc(OC)c4)cc3)CC2)cc1	.	1
c1ccc2c(-c3csc(NC4CC4)n3)c[nH]c2c1	i	.
CCN1CCN(Cc2ccc(CNC(=O)C(C)NC(=O)c3ccco3)cc2)CC1 (stereo unspecified)	i	.
COCCNC(=O)c1nn(C)c2nc(-c3ccccc3OC)ccc12	.	-3
CCCCC(=O)Nc1nc(-c2ccc(F)cc2NC(C)=O)cs1	i	.
Cc1ccccc1-n1cc(CN(C)Cc2nc(-c3ccc(C(F)(F)F)cc3)no2)cn1	i	0
N#Cc1cccnc1N1CCCC(CO)(CCCc2ccccc2)C1 (stereo unspecified)	?	5
COCc1ccc2c(c1)c(OC(C)(C)C(=O)NCC[S+](C)(=O)[O-])nn2CCC(C)C	?	4
N#Cc1ccc(C(=O)N2CCC3(CC2)CN(c2ncccn2)CC3CO)cc1 (stereo unspecified)	22µM*	21
Fc1ccc(Cc2noc(-c3nc(-c4ccc5c(c4)OCO5)no3)n2)cc1	?	0
COc1cccc(-c2cc(-c3cccs3)nc3c(C)noc23)c1	?	-11
CC(C)(C)c1ccc(C(=O)NCc2nnc3c(-c4nc(C5CC5)no4)cccn23)cc1	?	0
COc1ccccc1-c1cc2c(nc1-c1ccccc1)nc(C(=O)NC1CCN(C)CC1)n2C	28µM*	5
O=C(NCc1nnc2ccc(-c3ccc(F)cc3)nn12)c1cccc(C(F)(F)F)c1	28µM*	12
Cc1csc(NC(=O)c2nc(C)n(-c3ccc(F)cc3)n2)n1	i	.
O=C(Nc1ccc(Cl)cc1)c1nc2ccccc2nc1N1CCOCC1	i	.
Cn1ncc2c(NCc3ccccc3Cl)nc(NCCO)nc21	?	-18
Cc1ccc(-c2ccc3nnc(CNC(=O)COc4ccccc4)n3n2)cc1C	28µM*	-5
O=C(Nc1ccc2n(c1=O)C[C@H]1C[C@@H]2CN(C(=O)COc2ccccc2)C1)c1ccccc1	i	-7
CC(C)C(=O)N1CC(=O)N(C2CCCCC2)CC(OCc2ccccc2)C1 (stereo unspecified)	i	7
Cc1nc2ccccc2c(=O)n1-c1ccc(NC(=O)c2ccccc2[N+](=O)[O-])cc1	i	25
CC(Cn1cncn1)Nc1ccc(-c2nc(Cc3ccc(F)cc3)no2)cn1 (stereo unspecified)	25µM*	4
O=C(NCC1CC1)C1CCCN(Cc2cccc(-c3ccsc3)c2)C1 (stereo unspecified)	.	-2
SMILES	KDM5B inhibitor	IP6K1 inh
CCOC(=O)[C@@H]1CN(C(=O)OCC(C)(C)C)[C@H]2c3ccccc3O[C@@H]12	.	14
COc1ccc(C(=O)OCC(=O)NC2CCC(C)CC2)cc1OC (stereo unspecified)	i	.
C/C(=N\Nc1ccc(F)cc1)c1sc2ccc(Cl)cc2c1C	i	.
O=C(Nc1cccc(C(F)(F)F)c1)c1nc2c(o1)CCN(Cc1cccc(F)c1)CC2	28µM*	22
Cc1ccc2c(C(=O)NCc3ccc(C(F)(F)F)cc3)cc(NC(=O)C(C)C)cc2n1	16µM*	9
Cc1ccc(OCc2nc(-c3ccc(C(=O)NCc4ccc(OC(C)C)cc4)cc3)oc2C)cc1	?	-11
Cn1c(CNC(=O)c2ccccc2Br)nnc1SCC(=O)N1CCOCC1	i	.
COc1ccc(-n2c(=O)c(C(=O)NCc3cccs3)nc3cccnc32)cc1	.	3
O=C(Nc1ccc(Cl)nc1)c1c[nH]c2cccnc12	i	4
COc1ccc(CCNC(=O)c2noc(-c3ccc[nH]c3=O)n2)cc1OC	32µM*	0
COc1ccc(-c2cc3c(=O)n(CCNC(=O)c4ccc(F)cc4)ccn3n2)cc1	?	-1
